# Target: LEKR1
# Test: pooled miR-30 sensor sort-seq; sequence = guide strand
# Details: shRNA
# Further: reference of the scale not given here.
row,Sequence,sensor-assay potency score (higher = more potent)
1,TTTCCTTTGAATTAGATTCTTC,0.113
2,TTAGATTCTTCAGTGTACCGAG,0.595
3,TACTCTTTTCAGTTCATCCGAC,0.07

# Target: LENG8
# Test: as above
# Details: shRNA
row,Sequence,sensor-assay potency score (higher = more potent)
1,TCCACCGTGAACTCGGTGCGGA,-1.28
2,TTCTTCAGCTCTCGCTCCGGGT,-0.923
3,TTGAGCAGCTTTTCCGTGCGGT,0.289
4,TGTTGAACTTGAGACCTCCAGT,-0.589
5,TTCATGGTCACCCTTCTCCAAG,-1.23
6,TAAATTTACAACCCAAGTCCAC,-0.679
7,TTGTCCTTCATGAAGACGTTGC,-0.437
8,TAGTCCTGCTTCTCTTTCCAGT,-0.999
9,TACACCTCCACCGTGAACTCGG,-0.419
10,TGTACTGAGAAGACCAATCTGT,0.223
11,TTCTCGTGTGAGGTATGCCAGC,-1.1
12,TTGTACTGCTGGTACCACTGGT,0.0135

# Source: the OligoGym collection
